Results on 29 molecules are retold here after PubChem BioAssay AID504329 (Southern Research Specialized Biocontainment Screening …, 2011).

Hit rate of the full screen: of about 340,000 compounds, about 1,000 (0.29%) were called active. Not all results are given here. Entries with a potency or affinity are not part of this list. Unmarked numbers belong to inactive results. Rule as the data show it: inconclusive = inhibition above about 27% without an active follow-up result; inactive = below that.

This test is described as follows: NS1A inhibition, H1N1 influenza, cell based functional assay (AID 504329). Particulars: percent inhibition, at 12.5 µM, active compounds read high.
On to `Cc1ccc(C2/C(=C(\O)c3c(C)nc4ccccn34)C(=O)C(=O)N2CCN(C)C)o1` (centres undefined), for which the inhibition (commonly the relative decrease from the control value, in per cent) is -13.9%. The figure for `COc1ccc(NC(=O)COC(=O)CCCOc2ccc(Cl)cc2Cl)cc1Cl` is -5.19%; for `Cc1[nH]nc2c1C(c1cnn(C)c1)C(C#N)=C(N)O2` (centres undefined) it is -1.46%; for `Cc1ccc(NS(=O)(=O)c2cc([N+](=O)[O-])ccc2NNC(=S)Nc2cc(C)ccc2C)c(C)c1` it is 21.2%. For `COc1ccc(NC(=S)NNc2ccc([N+](=O)[O-])cc2S(=O)(=O)Nc2ccc(C)cc2C)cc1`, the inhibition was 17.3%. For `Cc1cc(C)nc(NC(=NCc2ccc3c(c2)OCO3)NC(=O)Nc2ccccc2)n1`, the inhibition was 12.4%.

Consider `O=S(=O)(NC1CCC(NS(=O)(=O)c2c(F)cccc2F)CC1)c1ccc2c(c1)OCCO2` (centres undefined), for which the inhibition was 6.49%. The figure for `O=C(O)c1ccc(N/N=C/c2ccnc3ccccc23)cc1` is 12.7%; for `Nc1nc(N)c(N=Nc2ccc(C(=O)O)cc2)c(N)n1` it is 17.8%.

In the case of `CC(=NCCN1CCOCC1)c1c(O)n(-c2ccccc2C)c(=O)[nH]c1=O`, the inhibition is 5.2%. In the case of `COc1ccccc1Nc1ccc(S(=O)(=O)N2CCCCC2)cc1[N+](=O)[O-]`, the inhibition was 22.4%.

With `COc1ccc(Nc2ccc(S(=O)(=O)N3CCCCC3)cc2[N+](=O)[O-])cc1`, the inhibition is 21%. The figure for `COc1ccc(Nc2ccc(S(=O)(=O)N3CCCCC3)cc2[N+](=O)[O-])cc1Cl` is 21%.

On to `COc1cc(Nc2ccc(S(=O)(=O)N3CCN(C)CC3)cc2[N+](=O)[O-])cc(OC)c1`, for which the inhibition is 18.2%.

In the case of `CSCCC(NS(=O)(=O)c1cccc(C(F)(F)F)c1)C(=O)N(C)Cc1ccc2c(c1)OCCO2` (centres undefined), the inhibition is -15.2%.

For `C/C(=N\Nc1ccccc1)c1c(O)n(-c2ccccc2)c(=O)[nH]c1=O`, the inhibition is -15.4%. For the molecule `N#C/C(=C\c1ccc([N+](=O)[O-])cc1)c1nc(C2CC2)cs1`, the inhibition is -3.47%. The figure for `N#C/C(=C/c1ccccc1[N+](=O)[O-])c1nc(C2CC2)cs1` is 16.5%.

With `CN(CC(=O)NC(=O)NC1CCCCC1)c1ccccc1`, the inhibition was -19.7%. The figure for `CCCc1nnc(SCC(=O)Nc2cc(C)on2)n1CCOC` is -2.31%; for `O=C(O)c1cc(S(=O)(=O)N2CCCCC2)sc1Cl` it is 0.17%; for `Cc1[nH]n(-c2ccccc2)c(=O)c1N=Nc1ccccc1` it is -4.27%.

Take `Cc1[nH]n(-c2ccccc2)c(=O)c1N=Nc1ccccc1O`: the inhibition was 27.8%.

`Cc1[nH]n(-c2ccccc2)c(=O)c1N=Nc1ccc(Cl)cc1`: the inhibition is 1.98%. Consider `Cc1[nH]n(-c2ccccc2)c(=O)c1N=Nc1c(Cl)cccc1Cl`, for which the inhibition is -0.23%. The figure for `Cc1ccc(N=Nc2c(C)[nH]n(-c3ccccc3)c2=O)cc1Br` is 2.46%; for `Nc1[nH]n(-c2ccccc2)c(=O)c1N=Nc1ccccc1` it is 20.9%. In the case of `Nc1[nH]n(-c2ccccc2)c(=O)c1N=Nc1ccc2c(c1)OCO2`, the inhibition was -20.9%.

On to `Cc1[nH]n(-c2ccccc2)c(=O)c1N=Nc1ccc2c(c1)OCO2`, for which the inhibition was 1.81%.
